Experiment [1] can be described thus: HepG2 liver cancer cell viability effects, profiling panel, resazurin fluorescence, 24 h, PK04 Diversity Set (AID 1172). Note: test concentration not given here. The following applies: higher = more signal. (In general: Alamar Blue is a resazurin reagent that responds to reducing activity.)
Experiment [2] in a line: basal S. cerevisiae growth modulation, no modifier, primary screen, OD600, strain BY4716, 24 h, basal condition (AID 1173). The conditions noted are these: OD600, 24 h, higher = more signal, called active from +8 up or from −8 down.
Experiment [3] can be described thus: MM1S myeloma cell viability, profiling panel, resazurin fluorescence, basal, 24 h, PK04 Diversity Set (AID 1174).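 Note: MM1S multiple myeloma cell line; test concentration not given here.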 The conditions noted are these: higher = more signal, called active from +8 up or from −8 down.
The target in experiment [4] is Dihydroorotate dehydrogenase (quinone), mitochondrial (Plasmodium falciparum (isolate 3D7)) (UniProt Q08210). Description: PfDHODH enzyme inhibitors, primary screen, biochemical, C-terminal His tag, absorbance 600 nm (AID 1175).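 Note: recombinant parasite enzyme with a five histidine tag at its C terminus; test concentration not given here.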 The conditions noted are these: DCIP absorbance 600 nm, higher = more signal, called active from +8 up or from −8 down.
Experiment [5] is described as follows: P. aeruginosa biofilm formation inhibitors, primary screen, strain PAO1, LB-PBS medium, absorbance 600 nm (AID 1176). Note: test concentration not given here. The conditions noted are these: P. aeruginosa PAO1 growth/biofilm, A600, 12 h; higher = more signal.
Experiment [6] is described as follows: S. cerevisiae RM11-1a growth modifiers, primary screen, strain RM11-1a, OD600, basal, 24 h (AID 1177).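 Note: cultures grown under basal conditions with no added stressor; test concentration not given here.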 The following applies: OD600, 24 h, higher = more signal, called active from +8 up or from −8 down.
Experiment [7] is described as follows: E. coli acrAB mutant growth effects, primary screen, E. coli filamentation inducers, strain DRC39, OD650, 24 h (AID 1178).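 Note: growth measured as culture turbidity by optical density at 650 nm; test concentration not given here.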 The conditions noted are these: higher = more signal, called active from +8 up or from −8 down.
Experiment [8] in a line: E. coli acrAB mutant growth effects, primary screen, E. coli filamentation inducers, strain DRC39, OD650, 48 h (AID 1179).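 Note: screen aims at cell division blockers that make cells filament.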 The following applies: E. coli DRC39 delta-acrAB growth, higher = more signal, called active from +8 up or from −8 down.
The nature of experiment [9]: RPMI8226 myeloma cell viability, profiling panel, resazurin fluorescence, basal, 24 h, PK04 Diversity Set (AID 1180).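 Note: RPMI8826 multiple myeloma cell line at 5000 cells per well; test concentration not given here.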 The following applies: higher = more signal.
Experiment [10] addresses E3 ubiquitin-protein ligase XIAP (Homo sapiens) (UniProt P98170). Description: XIAP binders, primary screen, biophysical, small-molecule microarray, fluorescence 635 nm (AID 1181).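 Note: score merges 667 nm emission and signal to noise over triplicate slides.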 The conditions noted are these: small-molecule microarray binding, higher = more signal.

The source made the active and inactive calls. Unless noted, the rule behind the calls is not given here.

Sequence of E3 ubiquitin-protein ligase XIAP (Homo sapiens) (P98170 whole entry, looked up): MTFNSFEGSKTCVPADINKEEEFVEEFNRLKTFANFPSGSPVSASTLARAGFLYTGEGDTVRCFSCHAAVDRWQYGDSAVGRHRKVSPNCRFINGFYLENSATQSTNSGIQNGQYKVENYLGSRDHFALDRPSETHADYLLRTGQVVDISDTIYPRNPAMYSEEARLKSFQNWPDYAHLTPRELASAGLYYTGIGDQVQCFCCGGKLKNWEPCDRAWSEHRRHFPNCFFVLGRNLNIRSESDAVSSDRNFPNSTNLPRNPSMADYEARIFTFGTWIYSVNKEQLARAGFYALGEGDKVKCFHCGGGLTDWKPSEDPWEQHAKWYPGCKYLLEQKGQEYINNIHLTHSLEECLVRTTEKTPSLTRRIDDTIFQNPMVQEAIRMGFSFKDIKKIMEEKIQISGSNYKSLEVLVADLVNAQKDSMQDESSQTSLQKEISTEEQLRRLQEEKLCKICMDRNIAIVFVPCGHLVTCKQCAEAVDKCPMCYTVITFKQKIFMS
Sequence of Dihydroorotate dehydrogenase (quinone), mitochondrial (Plasmodium falciparum (isolate 3D7)) (Q08210 whole entry, looked up): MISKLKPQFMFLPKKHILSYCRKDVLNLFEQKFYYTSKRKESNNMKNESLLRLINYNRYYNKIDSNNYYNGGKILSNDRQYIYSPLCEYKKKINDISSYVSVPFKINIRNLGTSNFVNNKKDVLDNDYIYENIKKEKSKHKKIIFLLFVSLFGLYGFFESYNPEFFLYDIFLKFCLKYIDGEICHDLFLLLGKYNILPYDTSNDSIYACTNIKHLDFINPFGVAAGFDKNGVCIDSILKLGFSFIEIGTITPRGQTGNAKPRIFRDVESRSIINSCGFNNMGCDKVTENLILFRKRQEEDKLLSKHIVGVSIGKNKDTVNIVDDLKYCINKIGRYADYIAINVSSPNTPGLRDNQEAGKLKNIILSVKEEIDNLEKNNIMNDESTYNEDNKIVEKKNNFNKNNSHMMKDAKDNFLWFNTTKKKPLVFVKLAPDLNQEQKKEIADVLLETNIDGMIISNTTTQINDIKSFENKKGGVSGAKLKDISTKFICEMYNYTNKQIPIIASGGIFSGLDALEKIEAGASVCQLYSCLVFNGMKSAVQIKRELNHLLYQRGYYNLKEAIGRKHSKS

Regarding `CC(C)CN1C(=O)[C@@]2(c3ccc([N+](=O)[O-])cc3)CC(=O)N(C3CCCCC3)[C@@H]2c2ccc(CO)cc21`, the z-score in [1] is -0.321; in experiment [2], 0.669 (inactive); in [3], -0.248 (inactive); in experiment [5], 0.292 (inactive); in [6] it was 0.488 (inactive); in [7], 0.0743 (inactive). For the same molecule, the z-score was 0.922 (inactive) in [8] and -0.323 in [9]. Further, the composite z-score is -13.6 (active) in experiment [4] and 0.119 in experiment [10].
For `CO[C@H]1O[C@H](CO)[C@@H](OC(=O)Nc2ccccc2-c2ccccc2)[C@H](OC(=O)Nc2ccccc2-c2ccccc2)[C@@H]1OC(=O)Nc1ccccc1-c1ccccc1`, the z-score is -0.141 in experiment [1]; -0.652 (inactive) in experiment [2]; -0.146 (inactive) in experiment [3]; 1.31 (inactive) in [5]; 2.59 (inactive) in experiment [6]; 0.454 (inactive) in experiment [7]. Further, the z-score in [8] was 0.434 (inactive); in experiment [9], 0.203. Besides, the composite z-score in [4] is 0.288 (inactive); in [10], -0.0233.
Regarding `O=C1NC(=O)C2C1C=CC(C(O)c1ccc(I)cc1)N2Nc1ccccn1` (stereo not given), the z-score in [1] was -1.45; in experiment [2], -0.27 (inactive); in [3] it was -0.766 (inactive); in [5], 1.48 (inactive); in experiment [6], 0.275 (inactive); in experiment [7] it was -0.062 (inactive). Besides, the z-score in [8] was -0.495 (inactive); in experiment [9], -1.01. Besides, the composite z-score in experiment [4] was 0.309 (inactive); in experiment [10], 0.189.
For `NCCCCCCNC(=O)[C@H]1C[C@H]2C(=O)N[C@@H](Cc3ccccc3)C(=O)N2[C@H]1c1cccc(OCCO)c1`, the z-score is -2.77 in [1]; -0.669 (inactive) in experiment [2]; 1.51 (inactive) in experiment [3]; -0.627 (inactive) in experiment [5]; 0.262 (inactive) in experiment [6]; 0.968 (inactive) in experiment [7]. The z-score is 0.846 (inactive) in [8] and 1.06 in experiment [9]. The results for the composite z-score in experiment [4] and in experiment [10] were 1.18 (inactive) and 0.081, respectively.
For the molecule `Cc1ccc(S[C@]2(C(=O)NCC(C)C)CC(=O)N(Cc3cc(C(F)(F)F)cc(C(F)(F)F)c3)[C@@H]2c2ccc(CO)cc2)cc1`, the z-score in experiment [1] was -0.0834; in experiment [2] it was -0.58 (inactive); in experiment [3], -0.656 (inactive); in experiment [5], 0.559 (inactive); in experiment [6], -0.622 (inactive); in experiment [7] it was -0.995 (inactive). The z-score was -0.882 (inactive) in experiment [8] and -0.321 in experiment [9]. Besides, the composite z-score in experiment [4] was -0.099 (inactive); in experiment [10], -0.142.
Regarding `COc1ccc([Si](C)(C)[C@H]2[C@H](CCO)O[C@@]3(C(=O)N(Cc4ccccc4)c4ccc(N5CCCCC5=O)cc43)[C@@H]2C)cc1`, the z-score in experiment [1] is -1.91; in experiment [2] it was 0.234 (inactive); in experiment [3], -2.66 (inactive); in experiment [5] it was 1.51 (inactive); in [6], 3.14 (inactive); in [7], 0.663 (inactive). Also, the z-score is 0.45 (inactive) in experiment [8] and -3.46 in [9]. Further, the composite z-score in experiment [4] was -2.81 (inactive); in experiment [10], -0.0025.
For `COc1ccc([C@H]2OC[C@@H]3CCC(=O)N32)cc1`, the z-score in experiment [1] was 0.219; in [2], 0.242 (inactive); in experiment [3] it was 0.526 (inactive); in experiment [5] it was -0.133 (inactive); in experiment [6], 0.189 (inactive); in experiment [7], 0.905 (inactive). The z-score is 0.593 (inactive) in experiment [8] and 0.131 in experiment [9]. Moreover, the composite z-score in experiment [4] is -0.0915 (inactive); in [10] it was -0.199.
With `CCOc1ccc(N2C(=O)CSC2c2cccc([N+](=O)[O-])c2)cc1` (stereo not given), the z-score was 0.296 in [1]; 0.269 (inactive) in experiment [2]; -0.0959 (inactive) in experiment [3]; -0.0902 (inactive) in experiment [5]; 0.791 (inactive) in experiment [6]; 0.754 (inactive) in [7]. Besides, the z-score is 0.908 (inactive) in [8] and -0.0239 in experiment [9]. For the same molecule, the figures for the composite z-score in experiment [4] and in experiment [10] were -0.274 (inactive) and -0.183, respectively.
Regarding `CN1C(=O)C2C=CC(C(O)c3c(F)cccc3Cl)N(NC(=O)OC(C)(C)C)C2C1=O` (stereo not given), the z-score in experiment [1] was -0.417; in experiment [2], 0.357 (inactive); in experiment [3] it was -0.414 (inactive); in [5], 0.791 (inactive); in [6], 0.0301 (inactive); in experiment [7], -0.775 (inactive). For the same molecule, the z-score in experiment [8] was -0.181 (inactive); in [9], -0.301. The composite z-score in experiment [4] was 0.17 (inactive); in experiment [10], 0.0951.
On to `COC(=O)C(CC#Cc1ccc2c(c1)[C@]1(C(=O)N2)[C@H](c2ccc(O)cc2)N2[C@H](c3ccccc3)[C@H](c3ccccc3)OC(=O)[C@H]2[C@@H]1C(=O)N1CCN(c2ncccn2)CC1)C(=O)OC`, for which the z-score in [1] is -0.0862; in experiment [2] it was 0.238 (inactive); in [3], -1.02 (inactive); in experiment [5] it was 0.847 (inactive); in [6], 0.849 (inactive); in experiment [7], 0.551 (inactive). Further, the z-score is 0.769 (inactive) in [8] and -3.92 in experiment [9]. Further, the composite z-score was 0.0817 (inactive) in [4] and -0.0668 in experiment [10].
In the case of `COC(=O)c1c2oc(c1C(=O)OC)C(=O)N[C@@H](C(C)C)Cn1cc(nn1)C1(CCCCC1)NC(=O)N[C@H](CO)CC2`, the z-score is 1.61 in experiment [1]; -1.04 (inactive) in [2]; 1.31 (inactive) in experiment [3]; 0.985 (inactive) in experiment [5]; -0.719 (inactive) in experiment [6]; 0.925 (inactive) in experiment [7]. The values for the z-score in experiment [8] and in experiment [9] were 1.11 (inactive) and 1.07, respectively. The composite z-score is 0.0825 (inactive) in experiment [4] and 0.098 in experiment [10].
Take `COCC(=C=CC[C@H](O)c1cccc(OCCO)c1)C[C@H](O)c1cc(Cl)cc(Cl)c1O`: the z-score in experiment [1] was 1.13; in experiment [2], -2.5 (inactive); in [3], 0.685 (inactive); in experiment [5], 0.625 (inactive); in experiment [6], 0.337 (inactive); in experiment [7], 0.679 (inactive). For the same molecule, the z-score in experiment [8] is 0.477 (inactive); in [9], 0.159. Moreover, the results for the composite z-score in [4] and in experiment [10] were -0.492 (inactive) and -0.0669, respectively.

(Values after PubChem BioAssay.)
